Reference: the supplement of paper PMC6555819

Legend:
Assay in all cases: PBM binding z-score (relative to random genomic background probes); higher = stronger binding; sequences stand for … in GC…GCGATTGACAGCGTAGAATGAAGG
[1] = tested on: RARb homodimer (NR concentration 270 nM)
In short: (§1)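 Scanned fluorescence from custom Agilent 4×180K protein-binding microarrays was regression-normalized. Binding z-scores use random background probes as reference. Ligand-free nuclear receptor dimers were incubated on the arrays for 1 h and detected with antibodies against each partner (one per run).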

[2] = tested on: RARg:RXRa (NR concentration 270 nM, RXRa partner concentration 90 nM)
In short: as §1

[3] = tested on: RARg homodimer (NR concentration 270 nM)
In short: as §1

[4] = tested on: RXRa DBDmut IVT, anti-RXR (DBD mutation: RXRa K156A/R161A, NR concentration 90 nM)
In short: as §1

[5] = tested on: RXRa homodimer (NR concentration 180 nM)
In short: as §1

[6] = tested on: THRa:RXRa (NR concentration 90 nM, RXRa partner concentration 90 nM)
In short: as §1

[7] = tested on: THRa homodimer (NR concentration 90 nM)
In short: as §1

[8] = tested on: VDR homodimer (NR concentration 270 nM)
In short: as §1

Sequence | PBM binding z-score [1] | PBM binding z-score [2] | PBM binding z-score [3] | PBM binding z-score [4] | PBM binding z-score [5] | PBM binding z-score [6] | PBM binding z-score [7] | PBM binding z-score [8]
AGAATGAGGGCAATGAGTTGATAGCACGGGTGGC | 1.18 | 1.31 | 1.47 | 2.27 | 0.95 | 1.59 | 0.363 | 3.47
ATCTGTAGGTAACCAAGTTCAGTGAATGCCGAAC | 1.32 | 0.689 | 0.722 | 0.655 | 0.689 | 1.26 | 0.246 | 2.56
CCTACTGGGCCATCAGGTCATCGATATCAACGTT | 2.83 | 2.31 | 2.29 | 0.257 | 1.58 | 3.45 | 3.33 | 1.24
CCTAGCAGGCCAATCTGGGTGACTCAAGGCTTGA | -0.195 | -0.294 | -0.326 | -0.391 | -0.592 | 2.16 | -0.548 | -0.648
CAAACTAGGTCACCGGAAGGTGAAAGTCCGCATG | 4.38 | 6.41 | 5.87 | 1.3 | 4.7 | 4.01 | 2.37 | 0.904
CGAACTAGGTCAGAACTGGACAGTGAAGGATGAT | 1.62 | 2.49 | 3.05 | 0.459 | 1.3 | 1.13 | -0.298 | 0.221
TCATATAGGTAAAAGGTGGAAGTCGGTGTGGTAA | 0.589 | 0.466 | -0.0176 | 1.55 | 1.54 | 0.305 | 0.294 | 0.281
AGAATGAGGTTACGATCAGGGAAACAGAATACAT | 1.15 | 2.31 | 1.83 | 0.839 | 2.77 | 2.99 | 0.967 | 0.356
CCGACTGGGGCCAGGTTACCATAACGCACAGCCA | 0.918 | 0.349 | 0.638 | -0.672 | 0.426 | 0.785 | 0.378 | -0.444
ACTAGCAGGCCAAGTCTGGGTCACTCAAACAAAG | 2.36 | 2.25 | 1.48 | -0.171 | 0.902 | 2.35 | 0.768 | 0.0682
TCTAGTTGGTCACGGAGGTCACACAAGACGGGTA | 4.03 | 4.88 | 4.81 | 1.22 | 4.67 | 3.75 | 2.37 | 3.03
GATACAGGGTCAGTTAGAGGCCAGAGTATGGAAA | 3.21 | 5.99 | 4.52 | 1.88 | 3.67 | 2.73 | 0.565 | 1.51
CCAACTAGGTCACAGAGGTCAAAGTCCGTGCGTA | 5.91 | 7.44 | 8.06 | 3.39 | 7.77 | 4.66 | 3.24 | 6.85
CCAAGCAGGCCAGGGTCACTCAAGCATTTCGCTT | 2.75 | 3.16 | 2.36 | 0.375 | 3.22 | 3 | 1.15 | 1.51
AGGCAAAGTTCATCTAGGTAACGTAAGATATGCT | 3.56 | 5.33 | 5.75 | 4.59 | 4.37 | 3.18 | 0.436 | 4.85
ACTATTAGTTGTGACGAGGGCAACCGATAGGTTG | 1.21 | 0.579 | 0.719 | 0.601 | 0.491 | 1.32 | 0.209 | 0.862
GTACCAAGGTGAATAGGTCCTTGATGAGTAGGCG | 0.586 | 0.974 | 0.683 | -0.522 | 0.785 | 1.23 | 0.287 | -0.46
GCTGCTAGGTCAACGGATGGTCAGCTAAAGCTCG | 3.51 | 4.98 | 5.24 | 1.17 | 2.82 | 2.51 | 0.887 | 0.0371
CCTTGCGGGTCAAGGTTATAGCACGGGTGGTACG | 3.04 | 4.37 | 4.11 | 0.089 | 4.68 | 3 | 0.776 | 1.01

Sequence | PBM binding z-score [1] | PBM binding z-score [2] | PBM binding z-score [3] | PBM binding z-score [4] | PBM binding z-score [5] | PBM binding z-score [6] | PBM binding z-score [7] | PBM binding z-score [8]
AGTCAAAGTTCATCTAGGTACCGTAAGATATGCT | 3.72 | 5.39 | 5.76 | 4.67 | 4.36 | 3.05 | -0.565 | 5.46
CCGAATGGGGCAAAGGTTACCATACTCAGTACGA | 2.37 | 3.65 | 1.72 | 0.549 | 4.27 | 1.86 | -0.191 | 0.204
TAGCCTAGGTCAGTTCGGGCCAGTATACGCTATA | 2.51 | 2.29 | 3.3 | 0.0401 | 0.716 | 4.04 | 0.352 | 0.242
CGTCAAAGTTCAACTAGGGTAACGTAAAGCACGC | 4.3 | 5.87 | 6.62 | 4.69 | 5.44 | 5.14 | 0.583 | 4.44
TCTTGTAGAGCAAGCAGGTTAAGAAAGCCTGAGT | -0.297 | -0.441 | -0.538 | -0.187 | -0.0799 | -0.2 | -1.05 | -0.461
GGAACGAGGGAAAAGTTGATAGCATCTGTCGACG | -0.745 | -0.112 | 0.0748 | -0.319 | -0.0103 | -0.553 | -1.15 | -0.433
GCGTACGGGTCAAAGGTTATAGCATGAATAGAAT | 3.14 | 6.99 | 4.57 | 1.83 | 9.61 | 3.78 | -0.479 | 1.08
TTACCAAGGTGAGAGGTCGTTGATGCACGCCTTG | 1.97 | 2.58 | 1.3 | 0.404 | 3.24 | 2.6 | 1.11 | 1.66
ATCGAAAGGTCGAGGTGAGTAGAGAGAAAGGGAA | 2.81 | 4.37 | 4.69 | 0.806 | 4.41 | 2.62 | 0.626 | 0.405
TCTGCTAGGTCAACGGTGGTCAGCTAATCTGCTA | 3.48 | 4.11 | 4.99 | 1.01 | 2.54 | 3.46 | 0.796 | -0.606
CAAACTAGGTCACGAAAGGTCAAAGACGAATGAC | 5.96 | 7.75 | 8.37 | 2.55 | 8.19 | 5.15 | 2.72 | 3.52
CCTCACGGGTCAAGGTTATAGCACGGGTGGTACG | 3.31 | 4.6 | 4.55 | -0.168 | 4.92 | 2.82 | 0.624 | 1.18
TAGCCTAGGCCATTGGGCCAGTATAGTACGCATC | -0.0575 | -0.137 | 0.339 | -1.16 | -0.506 | -0.321 | -0.972 | -0.404
CCTGCTAGGTCATGGTCAGCTACTCTACAGTATG | 3.28 | 3.94 | 4.84 | 1.7 | 2.51 | 2.76 | 1.42 | 0.186
GCGACTGGGGCAAAGCACGTTACCATAAGGTTGG | 0.0132 | 0.0263 | 0.422 | -0.0988 | 0.0282 | -0.139 | -0.582 | -0.524
GCTGCTAGGTCAGGTTGGTCATCTAACGGGTACG | 2.84 | 2.81 | 3.9 | 0.588 | 1.18 | 1.94 | 0.942 | 0.689
AGAACGAGGGCACGCTGAGTTGAGAGCAGAGTAG | 1.24 | 2.01 | 2.05 | 1.81 | 1.57 | 1.95 | -0.054 | 1.29
CGAACTAGGTCATTGACAGGACGGTGAATAGTAA | 2.33 | 4.09 | 4.33 | 2.13 | 2.59 | 2.58 | 0.313 | 0.872
CGTCCAAGGTCAAGGTCAGTGAAAGAGACTCGAA | 5.29 | 6.79 | 7.8 | 3.95 | 6.28 | 4.39 | 3.78 | 2.89

Sequence | PBM binding z-score [1] | PBM binding z-score [2] | PBM binding z-score [3] | PBM binding z-score [4] | PBM binding z-score [5] | PBM binding z-score [6] | PBM binding z-score [7] | PBM binding z-score [8]
ATCCAAAGGTCGACGAGGTGAGTATACACCGTTT | 3.09 | 4.27 | 4.1 | 1.22 | 4.44 | 3.66 | 1.12 | 0.772
ACTATAAGTTGAGACGAGGGCAACCGATAGGTTG | 1.57 | 1.19 | 1.21 | 0.723 | 0.925 | 3.73 | 0.194 | 1.39
CCTCGGAGGACAACAGCAGGTCAGAGCTGCCAGA | 2.46 | 2.16 | 2.22 | 0.024 | 0.692 | 2.01 | 0.482 | 0.0855
TAGCCTAGGTCATGGGCCGGTATACCACGCGAAC | 3.04 | 4.1 | 4.58 | -0.511 | 3.4 | 3.15 | 1.37 | 0.45
AGAACGAGGGCAATGAGTTGACAGCACGGGTGGC | 1.2 | 1.33 | 1.73 | 1.54 | 1.02 | 1.19 | -0.211 | 2.89
CTTACTGGGCCATTCAGAGGTCATTGATCATATG | 4.12 | 4.5 | 3.62 | 1.88 | 4.04 | 3.24 | 1.61 | 3.73
TCATATAGGTAAACAGGTCAAAGTCCGTAAGTTA | 2.99 | 3.2 | 2.4 | 1.54 | 3.59 | 2.27 | 0.804 | 1.93
ATACCAAGGTGATCGTGAGGTCGTTTATACTAAC | 1.98 | 2.29 | 1.01 | 1.06 | 1.36 | 3.56 | 2.59 | 3.5
AGAATGAGGTAAAGATCAGGGAAACAGAATACAT | 0.102 | 0.258 | 0.491 | -0.375 | 0.406 | 1.79 | 0.604 | -0.343
TCTTGAAGATCAGCAGGTTAAGAAAGCTGGCCAA | -0.114 | -0.154 | -0.281 | 0.572 | 0.316 | -0.00481 | -1.05 | -0.317
ATCGAAAGGTCGAGGTGAGTACAGAGAAAGGGAA | 2.93 | 4.39 | 4.17 | 0.83 | 3.89 | 3.1 | 0.817 | 1.13
TGAATGAGGTTCTAAGATCAGGGAACGTTGCAAA | -0.907 | -0.113 | -0.275 | -0.623 | -0.155 | -0.125 | -0.86 | -0.351
TCTTGTAGATCAACGGTTAAGAAAGCCGAAGCCT | -0.249 | -0.0923 | -0.227 | 0.721 | 0.21 | -0.24 | -0.541 | -0.227
CCGACTGGGGCAGAAAGGTTACCACACCATCCGG | 2.28 | 1.77 | 1.41 | -0.654 | 1.84 | 1.01 | -0.368 | -0.223
CGTCCAAGGTCAAGGTAAGTGAAAGAGACTCGAA | 4.02 | 6.03 | 7.08 | 3.26 | 5.48 | 3.97 | 2.14 | 1.56
CCGAGAAGGTTATGGGGCATTCAGGCAACGGTGA | 1.61 | 1.84 | 1.38 | 0.364 | 2.23 | 1.3 | 0.0713 | 0.22
CGTCCAAGATCAGCAGGTCAGTGAAAGCGACGTG | 2.09 | 1.01 | 1.51 | 0.253 | 0.844 | 1.11 | 0.018 | 0.137
AGAACGAGGGCCATGAGTTGATAGCACGGGTGGC | 0.111 | 0.395 | 0.308 | -0.019 | 0.448 | -0.138 | -0.79 | 0.371
